TGFb inhibitor: inhibitors of TGF-b signaling; Potency, µM (top dose mostly 46.1 µM), without a hit: at the top dose activity, negative = inhibition, most hits filed as inhibitors; AID 588855; HepG2 CAGA-GFP TGF-b/SMAD3 reporter, GFP fluorescence, 18 h; TGF-beta stimulated, 500 pg/mL final; 1.2% of 410,000 active; also: % is scaled to controls: 0 for no effect and ±100 for the full control effect; nearly all actives have a fitted effect of over 65% in size
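Inhibition of TGF-beta-driven CAGA-GFP reporter expression in HEPG2 cells is measured by cellular GFP fluorescence after 18 h stimulation with 500 pg/mL recombinant TGF-beta in 1% FBS medium at 37 degrees C.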
S2 tox: viability counter-screen for ATXN expression inhibitors; 0.49% of 400,000 active; AID 651635; S2 cells (HEK-293 line with an ATXN2-luciferase reporter) viability, CellTiter-Fluor protease fluorescence, 24 h; Potency, µM (top dose mostly 56.7 µM), actives largely listed as cytotoxic; also: nearly all actives have a fitted effect of over 40% in size
DT40 TDP1 CPT: growth inhibition of DT40 Tdp1-/-;hTDP1 cells with camptothecin (screen for TDP1 inhibitors). chicken DT40 Tdp1-/-;hTDP1 cells + 20 nM CPT, ATP luminescence, 48 h. Potency, µM (highest dose often 46.2 µM), for inactives: at the top dose activity change, negative = growth inhibition, actives largely listed as inhibitors. 12% of 420,000 active; also: % is scaled to controls: 0 for no effect and ±100 for the full control effect; nearly all actives have a fitted effect of over 55% in size
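Cell growth measured by CellTiter-Glo luminescence after a minimum 48 h, 37 C compound exposure with 20 nM CPT in Tdp1-knockout DT40 cells stably expressing hTDP1, seeded 400/well; qHTS titration format.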
HepG2 tox: kills HepG2 cells in TGF-b inhibitor counter-screen; HepG2 CAGA-GFP viability, ATP luminescence, 18 h; 0.76% of 410,000 active; Potency, µM (series often up to 46.1 µM), for inactives: at the highest dose activity change, negative = cytotoxicity, most hits filed as cytotoxic; AID 588856
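HepG2 CAGA-GFP cells (1000/well, DMEM with 1% FBS) received compound, then TGF-beta at 500 pg/mL final, and were incubated 18 hours at 37 degrees C. Viability was read by CellTiter-Glo luminescence. Media-only wells were set as complete cell-killing and DMSO as no toxicity.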
TDP1 cell noCPT: qHTS for Inhibitors of human tyrosyl-DNA phosphodiesterase 1 (TDP1): qHTS in cells in absence of CPT | DT40 Tdp1-/- hTDP1 cells, no CPT, ATP luminescence, 48 h | Potency, µM (doses to about 46.2 µM), without a hit: top-dose activity change, negative = growth inhibition, most hits filed as inhibitors | 15% of 420,000 active | AID 686978, 2013; also: % is scaled to controls: 0 for no effect and ±100 for the full control effect; nearly all actives have a fitted effect of over 55% in size
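Chicken DT40 Tdp1-/- cells stably complemented with human TDP1 were seeded at 400 cells/well with DMSO in place of 20 nM camptothecin. After compound pinning, cells grew at least 48 hr at 37 °C; viability read by CellTiter-Glo luminescence.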
ATXN2 expr inh: inhibitors of ATXN2 expression; 0.72% of 360,000 active; HEK-293 ATXN2-luciferase reporter, luminescence, 24 h; AID 1745845; Potency, µM (titrated, usually from 57 µM), without a hit: at the highest dose activity change, negative = inhibition, usual class: inhibitors; also: % is scaled to controls: 0 for no effect and ±100 for the full control effect; nearly all actives have a fitted effect of over 55% in size
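qHTS (up to 57 uM final) was run with 24 h compound exposure of reporter cells at 37 °C. Each well was multiplexed: SteadyGlo luminescence measured ATXN2-luciferase expression after a fluorogenic Gly-Phe-AFC viability readout (25 uM final).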
Numbers without * were called inactive; i = inactive; u = inconclusive; x = not tested or not shown; [ ] = dose if it differs, or a comment. Rows were chosen to be rich in hits. Some 17% of all compounds tested hit in one or more screens of this group. Calls follow the shape of the dose curve; as a rule, active = well fitted curve in the direction sought with a large enough effect; inconclusive = small, poorly fitted or top-dose-only effect, or another doubt; inactive = no such curve, though single readings can be large; an effect the other way counts as inactive or inconclusive. Potency is read from the fitted curve at half-maximal effect.

SMILES | TGFb inhibitor | S2 tox | DT40 TDP1 CPT | HepG2 tox | TDP1 cell noCPT | ATXN2 expr inh
CSCCC(NC(=O)c1ccco1)C(=O)NCCc1ccc(Cl)cc1 (stereo unspecified) | 6.3% | i | -5.7% | 1.6% | 6.7% | -10.7%
O=C(Nc1nnc(-c2ccccc2)s1)C1CCCN(C(=O)c2ccoc2)C1 (stereo unspecified) | 4.9% | x | u | 1.0% | -24.8% | x
O=C(/C=C/c1ccc2c(c1)OCO2)c1ccc(F)cc1 | u | i | u | -15.1% | u | 24.3%
Cc1nc2cc(-c3ccccc3)sc2c(=O)n1N | -13.5% | i | 16.4µM* | 7.08µM* | u | 0.891µM*
Cc1ccc(S(=O)(=O)/N=C(/Nc2cccc(O)c2)c2ccccc2)cc1 | -18.4% | i | u | -39.0% | u | -16.7%
COc1ccc(C(=O)C2CCCN(S(=O)(=O)c3ccc(C(C)=O)cc3)C2)c(C)c1 (stereo unspecified) | -26.2% | i | 16.4µM* | -8.5% | 11.6µM* | u
CCN(C(=O)CN1C(=O)NC2(CCCC2)C1=O)c1nc2c(C)cccc2s1 | -4.6% | i | u | -32.5% | 13µM* | x
CC(C)n1nc(C(=O)Nc2nc3ccccc3[nH]2)c2ccccc2c1=O | 1.9% | i | u | -18.5% | 14.6µM* | -26.4%
COCc1cc(=O)[nH]c2c1c(-c1ccccc1)nn2C | 8.0% | i | 0.6% | 11.0% | -4.5% | x
O=S(=O)(Nc1c(F)cccc1F)c1ccc(Cl)nc1 | 3.2% | i | 5.6% | 2.7% | -1.7% | -10.3%
COc1cc(/C=C(\C#N)C(=O)Nc2cccc(C(=O)O)c2)ccc1OCc1ccc(C)cc1 | u | i | -9.3% | -22.2% | -22.2% | 40.7%
Cc1ccc(C)c(S(=O)(=O)N2CCN(Cc3ccc(O)c4ncccc34)CC2)c1 | u | i | 5.8µM* | 4.8% | 5.8µM* | 8.91µM*
CCC[C@H](CN[C@@H](CNC)[C@H](C)O)NCCc1ccc(OC)cc1 | -1.9% | i | -7.1% | -7.3% | -0.6% | -3.8%
CC(C)(C)C(=O)Nc1c2c(nn1-c1ccccc1)CSC2 | -11.6% | i | u | -34.2% | 23.1µM* | x
O=C(C1CCN(S(=O)(=O)Cc2ccccc2)CC1)N1CCN(c2cccc(C(F)(F)F)c2)CC1 | 25.5% | i | -20.2% | -10.6% | u | -3.0%
CC(C)(C)c1ccc(S(=O)(=O)N2CCC(Oc3ccc(-n4cnnn4)cc3)CC2)cc1 | 0.0% | x | u | -1.8% | 10.3µM* | x
COC(=O)c1ccc(-c2ccc(OC)c(C3C4C=CCC(C)C4C(=O)N3Cc3ccccc3)c2)cc1 (stereo unspecified) | -0.6% | x | x | 9.7% | x | x
CC1CCCCN1S(=O)(=O)c1ccc(N(C(=O)c2cnccn2)C(C(=O)NC2CCCC2)c2cccs2)cc1 (stereo unspecified) | -16.1% | i | u | 16.4% | 20.6µM* | -8.5%
COc1ccc(CCC(=O)NCc2cccc(C(F)(F)F)c2)cc1 | 2.0% | i | -5.3% | -68.9% | -4.1% | -1.1%
O=C1SCCN1N=Cc1ccc([N+](=O)[O-])o1 | u | i | 8.2µM* | -52.3% | 18.4µM* | -36.3%
CCOc1ccc(N(CC(=O)Nc2c(C)n(C)n(-c3ccccc3)c2=O)S(=O)(=O)c2ccccc2)cc1 | -17.3% | i | 2.7% | -2.0% | 7.7% | -13.5%
CC(O)(c1ccc(Cl)cc1)C(c1ccccc1)c1ccccn1 (stereo unspecified) | -25.6% | i | -9.8% | 0.1% | -0.9% | -11.9%
Oc1ccccc1CN(Cc1ccco1)CC(O)COCc1ccc(Cl)cc1 (stereo unspecified) | u | i | 14.6µM* | -94.5% | 18.4µM* | -16.1%
CCCCCc1cc(=O)oc2c(C(CCN3CCCCC3)c3cc(OC)c(OC)c(OC)c3)c(OC)cc(OC)c12 (stereo unspecified) | 15.8µM* | 20µM* | u | 12.6µM* | u | 31.6µM*
CCC(C(=O)NC1CCCC1)N(C(=O)Cn1nnc(-c2ccc(C)cc2)n1)C1CCCC1 (stereo unspecified) | 4.4% | u | 25.9µM* | 6.3% | 18.4µM* | -12.7%
SMILES | TGFb inhibitor | S2 tox | DT40 TDP1 CPT | HepG2 tox | TDP1 cell noCPT | ATXN2 expr inh
Cc1ccc(/C=N/NC(=O)c2csc(C)c2)o1 | -6.3% | i | 5.6% | -24.9% | -9.9% | 27.2%
O=C(c1cc(C2CC2)nn1-c1ccccc1)N1CCN(c2ccccc2O)CC1 | -18.6% | i | u | 2.7% | 16.4µM* | -13.3%
CC1CS(=O)(=O)CCN1/N=C/c1ccc([N+](=O)[O-])o1 (stereo unspecified) | x | u | -8.8%[21.1 µM] | x | u | x
O=S(=O)(c1ccc(Br)cc1Cl)N1CCN(CCO)CC1 | -7.1% | i | -6.3% | -5.2% | -5.2% | -2.6%
CC(Sc1nc(NCc2ccccc2)nc(N(C)C)n1)C(=O)Nc1ccccc1 (stereo unspecified) | u | i | 23.1µM* | -17.1% | 20.6µM* | u
CCC(NC(=O)Nc1cc(C)on1)(C(F)(F)F)C(F)(F)F | u | i | -23.7% | -34.9% | -23.1% | -25.1%
C/C(=N\NC(=O)CSc1nc(C)[nH]c1[N+](=O)[O-])c1ccc(F)cc1 | -13.5% | i | -3.8% | -15.7% | -14.0% | 29.9%
COc1ccccc1NC(=O)C1=C(C)Nc2nc(-c3ccco3)nn2C1c1cccc(C)c1 (stereo unspecified) | u | i | 18.4µM* | 2.2% | u | -12.0%
COc1ccc(Cl)cc1NC(=O)C1CCCN(S(=O)(=O)c2cccc3nonc23)C1 (stereo unspecified) | -3.0% | i | u | -3.6% | u | -9.3%
CCCN(C(=O)Cc1ccc(S(=O)(=O)N2CCOCC2)s1)c1c(N)n(Cc2ccccc2)c(=O)[nH]c1=O | 8.3% | i | 8.7% | 6.0% | 3.6% | 0.5%
CCOC(=O)c1c(Nc2cccc(C)c2)nnc(-c2ccccc2)c1-c1ccccc1 | u | i | u | -15.6% | 16.4µM* | u
Cc1cccc(CCN=c2c([N+](=O)[O-])nn(-c3ccccc3)n2O)c1 | -26.8% | i | 14.6µM* | -25.4% | u | u
O=C(NC1CCCCC1)C(c1ccc(C(F)(F)F)cc1)n1c(=O)c(-c2ccccc2)nc2ccccc21 (stereo unspecified) | x | x | u | x | 13µM* | x
Cn1cc(C(=O)N/N=C/C2=C(N3CCOCC3)C(=C/c3ccc([N+](=O)[O-])cc3)/CC2)ccc1=O | 7.1% | i | u | 11.7% | -27.1% | -1.8%
CC1CC(N(C(=O)c2ccccc2Cl)c2ccccc2)c2ccccc2N1 (stereo unspecified) | -7.2% | i | 7.31µM* | 0.6% | 5.8µM* | -12.3%
Cc1ccc(-n2ncc(C(=O)N3CCN(C(=O)c4ccco4)CC3)c2C2CCN(C(=O)OC(C)(C)C)CC2)cc1C | -16.1% | i | -7.7% | -1.9% | 8.3% | 3.0%
CN1CC[C@H](CN2c3ccccc3Sc3ccccc32)C1 | u | x | u | -68.6% | 12.6µM* | x
CC1=CC(C)(C)N(C(=O)c2ccccc2)c2ccccc21 | u | i | -1.1% | -5.2% | -11.6% | 0.8%
COc1ccc(NC(=O)CCn2nc(-c3ccccc3OC)c3c(C)cc(C)nc32)cc1 | u | x | u | -38.3% | 20.6µM* | x
